# Experimental data taken from PubChem BioAssay.
# Active and inactive are the calls of the source.
# Tests used:
# [1] = E. coli DRC41 culture turbidity changes, primary screen, E. coli filamentation inducer project, strain DRC41, OD650, 48 h (AID 1152);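 also: E. coli MC1000 strain DRC41 lacking acrAB efflux pump and sulA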; conditions: E. coli DRC41 (acrAB sulA), higher = more signal, called active from +8 up or from −8 down
# [2] = small-molecule binders of probe aLefty1, primary screen, biochemical, small-molecule microarray, 635/667 nm fluorescence (AID 1153); conditions: higher = more signal;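 also: score merges spot fluorescence with signal-to-noise ratio from the scanned slide images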
# [3] = PSAC antagonists in infected red cells, primary screen, cell-based, P. falciparum Indochina, OD700, 1 h (AID 1154); conditions: P. falciparum Indochina infected RBC osmotic lysis, higher = more signal, called active from +8 up or from −8 down
# [4] = PSAC antagonists in infected red cells, primary screen, cell-based, P. falciparum Indochina, OD700, 2 h (AID 1155);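 also: lysis reports solute entry through the parasite surface anion channel PSAC; channel blockers reduce lysis of infected cells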; conditions: P. falciparum Indochina infected erythrocytes, osmotic lysis OD700; higher = more signal, called active from +8 up or from −8 down
# [5] = osmotic lysis modulators in infected erythrocytes, primary screen, PSAC antagonist project, cell-based, P. falciparum Indochina, OD700, 3 h (AID 1156); conditions: higher = more signal, called active from +8 up or from −8 down
# [6] = PSAC antagonists in infected red cells, primary screen, cell-based, P. falciparum Indochina, OD700, 18 h (AID 1157); conditions: P. falciparum Indochina infected erythrocytes, osmotic lysis OD700, 18 h; higher = more signal, called active from +8 up or from −8 down
# [7] = modulators of S6 phosphorylation in cells, primary screen, cell-based, A549, cytoblot, luminescence, serum-stimulated (AID 1158); conditions: A549 phospho-S6 cytoblot, 5 h, higher = more signal;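 also: serum-stimulated A549 lung adenocarcinoma cells; signal is phosphorylated S6 detected by cytoblot immunostaining with HRP secondary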
# [8] = biological target: NADPH oxidase 2 (Homo sapiens) (UniProt P04839); assay: NOX2-dependent H2O2 signal modulators, primary screen, NOX inhibitor project, cell-based, HEK293-NOX2, PMA-stimulated, Amplex Red fluorescence (AID 1159); conditions: 45 min, higher = more signal, called active from +8 up or from −8 down; also: test concentration not given here
# [9] = biological target: NADPH oxidase 4 (Homo sapiens) (UniProt Q9NPH5); assay: NOX4-dependent H2O2 signal modulators, primary screen, NOX inhibitor project, cell-based, HEK293-NOX4, tetracycline-induced, Amplex Red fluorescence (AID 1160); conditions: 45 min, higher = more signal, called active from +8 up or from −8 down
# [10] = biological target: NADPH oxidase 5 (Homo sapiens) (UniProt Q96PH1); assay: NOX5-dependent H2O2 signal modulators, primary screen, NOX inhibitor project, cell-based, HEK293-NOX5, Amplex Red fluorescence (AID 1161); conditions: HEK293-NOX5, ionomycin, 45 min, higher = more signal
# [11] = A549 cell viability effects, profiling panel, calcein-AM fluorescence, 48 h, basal (AID 1162); conditions: higher = more signal; also: test concentration not given here
# [12] = adipocyte viability effects, profiling panel, cell-based, 3T3-L1 adipocytes, calcein-AM fluorescence, 48 h, basal (AID 1163); conditions: 3T3-L1 adipocytes viability, higher = more signal; also: test concentration not given here
# [13] = HepG2 cell viability effects, profiling panel, calcein-AM fluorescence, 48 h, basal (AID 1164); conditions: higher = more signal; also: test concentration not given here
# [14] = MM1S cell viability effects, profiling panel, calcein-AM fluorescence, 48 h, basal (AID 1165); conditions: higher = more signal;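 also: viability of MM1S multiple myeloma cells under basal unstimulated conditions; test concentration not given here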
# [15] = basal RPMI8226 viability, no added stimulus, profiling panel, cell-based, calcein-AM fluorescence, 48 h, PK04 Diversity Set (AID 1166); conditions: RPMI8226 myeloma viability, higher = more signal;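 also: cells grown under basal conditions without added stimulus; test concentration not given here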
# [16] = basal HepG2 mitochondrial membrane potential changes, profiling panel, cell-based, JC-1 fluorescence, 24 h, 100 nL compound (AID 1167); conditions: higher = more signal; also: test concentration not given here
# [17] = basal 3T3-L1 adipocyte mitochondrial potential changes, profiling panel, cell-based, JC-1 fluorescence, 3T3-L1 adipocytes, 24 h, 100 nL compound (AID 1168); conditions: JC-1 mitochondrial fluorescence, higher = more signal, called active from +8 up or from −8 down; also: test concentration not given here
# [18] = basal RPMI8226 mitochondrial membrane potential changes, profiling panel, cell-based, JC-1 fluorescence, 24 h, 100 nL compound (AID 1169); conditions: RPMI8226 myeloma, JC-1 mitochondrial potential fluorescence, higher = more signal; also: test concentration not given here
# [19] = basal MM1S mitochondrial membrane potential changes, profiling panel, cell-based, JC-1 fluorescence, 24 h, 100 nL compound (AID 1170); conditions: higher = more signal; also: test concentration not given here
# [20] = A549 lung cancer cell viability effects, profiling panel, resazurin fluorescence, 24 h, PK04 Diversity Set (AID 1171); conditions: higher = more signal, called active from +8 up or from −8 down; also: test concentration not given here
# NADPH oxidase 5 (Homo sapiens), sequence (Q96PH1 whole entry, looked up): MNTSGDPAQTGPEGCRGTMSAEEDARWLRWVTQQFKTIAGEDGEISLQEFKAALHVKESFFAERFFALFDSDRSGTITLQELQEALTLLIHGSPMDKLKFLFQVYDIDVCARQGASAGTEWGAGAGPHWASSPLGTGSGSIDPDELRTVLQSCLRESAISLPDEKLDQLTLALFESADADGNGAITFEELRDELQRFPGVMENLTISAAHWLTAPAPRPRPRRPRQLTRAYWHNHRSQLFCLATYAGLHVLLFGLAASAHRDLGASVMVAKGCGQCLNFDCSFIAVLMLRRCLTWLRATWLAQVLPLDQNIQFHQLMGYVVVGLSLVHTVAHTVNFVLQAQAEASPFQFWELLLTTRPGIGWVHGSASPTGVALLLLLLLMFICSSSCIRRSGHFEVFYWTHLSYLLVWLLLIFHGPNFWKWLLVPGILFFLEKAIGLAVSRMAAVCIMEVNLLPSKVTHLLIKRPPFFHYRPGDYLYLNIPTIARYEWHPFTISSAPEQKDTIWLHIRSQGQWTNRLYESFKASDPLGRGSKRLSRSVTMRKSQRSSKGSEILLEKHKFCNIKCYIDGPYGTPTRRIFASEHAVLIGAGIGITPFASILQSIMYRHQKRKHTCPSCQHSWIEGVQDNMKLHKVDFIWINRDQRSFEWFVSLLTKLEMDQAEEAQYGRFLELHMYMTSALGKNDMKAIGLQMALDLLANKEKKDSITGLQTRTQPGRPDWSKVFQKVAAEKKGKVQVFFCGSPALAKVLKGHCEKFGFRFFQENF
# NADPH oxidase 4 (Homo sapiens), sequence (Q9NPH5 whole entry, looked up): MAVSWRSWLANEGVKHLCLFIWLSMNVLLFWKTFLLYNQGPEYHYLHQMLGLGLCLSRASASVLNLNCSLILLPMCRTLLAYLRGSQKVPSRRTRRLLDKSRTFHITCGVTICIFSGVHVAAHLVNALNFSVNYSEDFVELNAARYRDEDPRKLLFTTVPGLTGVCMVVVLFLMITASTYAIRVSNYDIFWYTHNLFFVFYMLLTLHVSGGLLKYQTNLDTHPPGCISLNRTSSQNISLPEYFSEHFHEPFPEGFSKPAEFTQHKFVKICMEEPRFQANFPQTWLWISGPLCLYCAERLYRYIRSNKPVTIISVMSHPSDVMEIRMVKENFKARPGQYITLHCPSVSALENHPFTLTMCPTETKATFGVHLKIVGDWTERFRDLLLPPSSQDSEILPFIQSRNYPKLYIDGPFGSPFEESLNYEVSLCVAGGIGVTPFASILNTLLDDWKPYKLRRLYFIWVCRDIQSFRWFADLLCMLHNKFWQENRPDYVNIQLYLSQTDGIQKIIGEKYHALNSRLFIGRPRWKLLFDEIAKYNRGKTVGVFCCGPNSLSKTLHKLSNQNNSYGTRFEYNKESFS
# NADPH oxidase 2 (Homo sapiens), sequence (P04839 whole entry, looked up): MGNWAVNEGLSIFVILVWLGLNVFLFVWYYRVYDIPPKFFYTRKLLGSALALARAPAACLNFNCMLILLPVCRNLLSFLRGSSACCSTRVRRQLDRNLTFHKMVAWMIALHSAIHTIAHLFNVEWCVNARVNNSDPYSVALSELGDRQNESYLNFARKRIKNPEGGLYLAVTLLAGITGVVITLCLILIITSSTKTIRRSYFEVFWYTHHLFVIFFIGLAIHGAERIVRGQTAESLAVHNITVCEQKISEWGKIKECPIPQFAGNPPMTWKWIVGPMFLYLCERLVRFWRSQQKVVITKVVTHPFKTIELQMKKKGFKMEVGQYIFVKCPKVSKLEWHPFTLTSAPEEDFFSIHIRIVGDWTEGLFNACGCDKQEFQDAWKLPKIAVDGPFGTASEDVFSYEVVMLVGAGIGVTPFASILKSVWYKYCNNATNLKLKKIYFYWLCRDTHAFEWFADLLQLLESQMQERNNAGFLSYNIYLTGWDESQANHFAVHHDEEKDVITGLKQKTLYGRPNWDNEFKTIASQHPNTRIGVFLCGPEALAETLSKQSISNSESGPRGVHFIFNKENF
Structure (SMILES),z-score [1],composite z-score [2],z-score [3],z-score [4],z-score [5],z-score [6],z-score [7],z-score [8],z-score [9],z-score [10],z-score [11],z-score [12],z-score [13],z-score [14],z-score [15],z-score [16],z-score [17],z-score [18],z-score [19],z-score [20]
[N-]=[N+]=Nc1ccccc1C[C@@]1(C(=O)O)N=C(c2ccc(OCCCO)cc2)O[C@@H]1c1ccccc1,-0.265 (inactive),0.273,17.7 (active),1.37 (inactive),-1.14 (inactive),0.245 (inactive),-0.405,-0.135 (inactive),1.27 (inactive),1.24,-0.0649,-0.532,-0.222,-1.78,-1.26,-1.65,-0.0754 (inactive),0.00697,-0.187,0.293 (inactive)
NC(=O)N1C(=O)C2C(C1=O)C1C=C(CCCO)C2C(c2cccs2)N1Cc1cc2c(cc1Br)OCO2 (stereo not given),0.0978 (inactive),0.254,17.7 (active),2.3 (inactive),0.865 (inactive),0.872 (inactive),0.413,-0.848 (inactive),-0.662 (inactive),-1.1,0.89,1.46,0.78,0.0067,0.695,1.01,0.111 (inactive),-0.11,-0.214,0.514 (inactive)
Cc1ccc(S[C@]2(C(=O)NC3CC3)CC(=O)N(Cc3ccccc3Cl)[C@@H]2c2ccc(CO)cc2I)cc1,0.386 (inactive),0.191,6.9 (inactive),0.789 (inactive),0.796 (inactive),0.0589 (inactive),-0.331,1.53 (inactive),-1.86 (inactive),1.12,0.0293,0.0656,0.556,-2.36,-2.05,0.474,0.515 (inactive),-0.498,-1.45,-0.889 (inactive)
COc1cc2c(cc1OC)CN(C(=O)[C@H]1[C@@H]3C(=O)O[C@@H](c4ccccc4)[C@@H](c4ccccc4)N3[C@@H](c3ccc(OCCO)cc3)[C@]13C(=O)Nc1ccc(C#CC4(O)CCCCCC4)cc13)CC2,1.9 (inactive),1.51,3.15 (inactive),2.15 (inactive),1.08 (inactive),1.35 (inactive),0.108,1.32 (inactive),0.882 (inactive),1.28,0.943,0.0483,1.17,0.217,0.0846,-0.871,0.568 (inactive),-0.338,-0.852,-0.354 (inactive)
C[C@@H](OCc1ccccc1)C1NC(=O)[C@@]23C(=O)N[C@@H](Cc4ccccc4)C2[C@H](C)[C@@]2(C)O[C@H]2C3/C=C/C/C=C\CNC(=O)CNC1=O (stereo not given in full),-0.824 (inactive),-0.012,1.53 (inactive),0.095 (inactive),0.543 (inactive),-0.0634 (inactive),-0.213,1.01 (inactive),1.32 (inactive),1.56,0.758,1.41,-0.762,0.125,-1.25,-0.332,-0.475 (inactive),0.158,0.146,-0.694 (inactive)
C=C(CCCC)/C(=C/C[C@@H](OC(C)=O)c1ccc(CO)o1)c1cc(C(=O)OC)ccc1OC,-0.132 (inactive),-0.0011,9.64 (active),0.938 (inactive),1.3 (inactive),0.553 (inactive),0.476,0.615 (inactive),-0.832 (inactive),-1.18,0.813,-0.504,0.882,-1.81,-0.564,0.152,-0.573 (inactive),0.507,-1.36,0.111 (inactive)
Cc1c(NC(=O)/C(C#N)=C/C=C/c2ccc(N(C)C)cc2)c(=O)n(-c2ccccc2)n1C,0.504 (inactive),0.628,16.3 (active),2.8 (inactive),-0.164 (inactive),0.89 (inactive),-0.466,-2.41 (inactive),-1.51 (inactive),-0.807,0.284,0.257,0.175,0.232,0.285,-0.545,2.26 (inactive),-0.665,1.64,0.765 (inactive)
Cc1ccc(S[C@]2(C(=O)NCC(F)(F)F)CC(=O)N(Cc3ccccc3)[C@@H]2c2ccc(CO)cc2)cc1,-0.009 (inactive),0.0413,1.6 (inactive),-0.821 (inactive),1.56 (inactive),-1.73 (inactive),1.98,-0.599 (inactive),0.488 (inactive),-1.68,0.149,0.787,-0.479,0.0646,-1.28,0.0177,-0.291 (inactive),0.871,-0.686,0.42 (inactive)
CN1C(=O)C2C=CC(C(O)c3c(F)cccc3Cl)N(Nc3ccccc3)C2C1=O (stereo not given),-1.32 (inactive),0.277,0.32 (inactive),0.733 (inactive),-0.108 (inactive),1.12 (inactive),-0.809,-2.08 (inactive),-4.96 (inactive),-2.51,-0.635,-0.924,-1.18,0.161,-1.42,-1.4,-0.144 (inactive),-0.725,0.302,-0.31 (inactive)
O=C(O)[C@H]1C[C@H]2C(=O)N3CCC[C@H]3C(=O)N2[C@H]1c1cccc(OCCO)c1,0.71 (inactive),-0.017,6.65 (inactive),1.08 (inactive),-1.69 (inactive),0.619 (inactive),0.557,-0.117 (inactive),-0.0548 (inactive),1.24,1.67,-0.156,0.601,0.792,-0.8,1.96,-0.652 (inactive),-0.77,-0.568,1.04 (inactive)
CN1C(=O)[C@@]2(CCS(=O)(=O)c3ccccc3)N=C(c3ccc(OCCCO)cc3)O[C@H]2c2ccccc21,0.583 (inactive),-0.0003,30.1 (active),23.3 (active),0.141 (inactive),0.914 (inactive),0.836,-2.59 (inactive),0.479 (inactive),-0.917,0.524,1.1,-0.0319,-0.624,-0.517,0.214,0.426 (inactive),-0.776,0.111,-0.254 (inactive)
COc1ccc([Si](C)(C)[C@H]2[C@H](CCn3cc([C@H](O)c4ccccc4)nn3)O[C@@]3(C(=O)N(Cc4ccc(N5CCC5=O)cc4)c4ccccc43)[C@@H]2C)cc1,0.503 (inactive),0.0341,30.5 (active),27.1 (active),1.25 (inactive),2.07 (inactive),0.436,0.923 (inactive),1.6 (inactive),2.22,0.399,1.19,-0.541,-0.695,-0.412,0.411,-0.391 (inactive),-0.445,-0.202,-0.869 (inactive)
CN(C)CCCNC(=O)[C@@H]1c2ccccc2C(=O)N(CC23CC4CC(CC(C4)C2)C3)[C@H]1c1ccc(CO)cc1,0.0377 (inactive),-0.262,1.1 (inactive),0.964 (inactive),0.648 (inactive),1.09 (inactive),-0.245,-2.04 (inactive),-0.633 (inactive),-0.657,-0.104,0.195,-0.99,-3.75,-1.91,1.44,-0.211 (inactive),-0.296,-1.73,1.21 (inactive)
